Screens (PubChem BioAssay)
The list is not random: actives were taken first. Their share in the collection is about 21%.
Pf growth 96h – inhibits malaria parasite growth, 96 h. 320,000 compounds, 6.9% hits. P. falciparum luciferase reporter growth, 96 h. Potency, µM (series often up to 28.7 µM), without a hit: at the top dose activity change, negative = inhibition, usual class: inhibitors; note: potency is the fitted concentration of half-maximal effect; % is set by controls: 0 for no effect and ±100 for the full control effect
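Infected RBCs, 2% Hct / 0.05% parasitemia final; luciferase-reporter P. falciparum; cpd 96 h, 37 C, 5% CO2; luciferase detection reagent; luminescence.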
Giardia FBPA inh – blocks Giardia fructose-bisphosphate aldolase activity. Potency, µM (highest dose often 59.6 µM), inactives show top-dose activity, negative = inhibition, actives largely listed as inhibitors. 290,000 compounds, 0.71% hits. AID 2451. A8B2U2. purified Giardia FBPA; note: potency is the fitted concentration of half-maximal effect; % is set by controls: 0 for no effect and ±100 for the full control effect; nearly all actives have a fitted effect of over 55% in size
Target sequence (A8B2U2 whole entry, looked up): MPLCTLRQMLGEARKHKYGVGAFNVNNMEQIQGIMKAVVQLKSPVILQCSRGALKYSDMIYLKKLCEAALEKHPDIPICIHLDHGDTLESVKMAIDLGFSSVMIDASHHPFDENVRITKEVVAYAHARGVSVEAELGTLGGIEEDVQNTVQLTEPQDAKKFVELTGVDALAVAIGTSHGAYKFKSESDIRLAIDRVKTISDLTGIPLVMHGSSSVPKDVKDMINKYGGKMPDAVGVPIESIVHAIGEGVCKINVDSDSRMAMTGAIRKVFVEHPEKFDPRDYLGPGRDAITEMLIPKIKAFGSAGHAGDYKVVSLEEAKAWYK
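Giardia FBPA (40 nM reagent) was preincubated 10 min at RT with compound (up to 57.5 uM final), then substrate plus GAPDH/TPI/NAD/arsenate coupling system with diaphorase/resazurin was added; resorufin fluorescence (525/598 nm) was read after 20 min.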
Pf growth 48h – P. falciparum growth inhibition at 48 hours (one generation); AID 504832; P. falciparum luciferase growth in erythrocytes, 48 h; Potency, µM (top dose mostly 28.7 µM), inactives show at the top dose activity change, negative = inhibition, usual class: inhibitors; 310,000 compounds, 5.9% hits; note: potency is the fitted concentration of half-maximal effect; % is set by controls: 0 for no effect and ±100 for the full control effect
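In quantitative HTS format, infected erythrocytes bearing luciferase-reporter parasites were treated for a single generation at 37 C. Luminescence after adding detection reagent served as the growth measure.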
Shiga toxin inh – Shiga toxin inhibition; Vero cells, Shiga toxin protein synthesis inhibition reporter; inhibition, % at 38.7 µM; 290,000 compounds, 9.2% hits; AID 2315; in the data active = inhibition mostly above about 28%, no sharp cut-off; inactive = mostly below about 43%; note: 0% is about no effect
CHX counter – affects cycloheximide protein synthesis inhibition readout, counter-screen; cell reporter, cycloheximide protein synthesis inhibition counterscreen; max response, %; 300,000 compounds, 12% hits; AID 2314; in the data active = max response mostly above about 13%, no sharp cut-off; inactive = mostly below about 14%; note: read at 38.3 µM for the half of the compounds with a filed dose; 0% is about no effect
NS1 function inh – influenza NS1 inhibition; Potency, µM (doses to about 46.1 µM), for the others: at the highest dose activity, positive = more growth; 270,000 compounds, 0.4% hits; AID 2326; calls by dose curve; note: potency is the fitted concentration of half-maximal effect; actives are rising curves; nearly all actives have a fitted effect of over 50% in size
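OD600 was taken as the measure of yeast growth restored by compound in an NS1-expressing S. cerevisiae strain. Cells had been washed out of glucose medium and diluted 1:100 into galactose -URA medium, pH 6.0.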
* = called active by the depositor; ? = inconclusive; . = no result shown; [ ] = dose if it differs, or a comment. Unless noted, calls come from the whole dose curve; as a rule, active = well fitted curve in the direction sought with a large enough effect; inconclusive = small, poorly fitted or top-dose-only effect, or another doubt; inactive = no such curve, though single readings can be large; an effect the other way counts as inactive or inconclusive.

SMILES	Pf growth 96h	Giardia FBPA inh	Pf growth 48h	Shiga toxin inh	CHX counter	NS1 function inh
Cc1ccc(N(C(=O)Cn2nnc3ccccc32)C(C(=O)NCc2ccco2)c2ccc(C)o2)cc1 (centres undefined)	?	-5.6%	13.1µM*	5.1	-3.1	-33.3%
COc1ccc2nc(NNC(=O)COc3ccccc3)sc2c1	56.2%	6.4%	-0.1%	-3.3	0.9	3.6%
NNS(=O)(=O)c1cc(C(=O)O)cc(C(=O)O)c1	.	.	.	.	.	-6.9%
O=C(O)c1ccc2nc(-c3ccccc3)sc2c1	?	25.1%	20.5%	22.9	20.2	-23.4%
O=C(CSc1nc2ccccc2c(=O)n1-c1ccc(Cl)cc1)N/N=C/C=C/c1ccccc1[N+](=O)[O-]	9.28µM*	2.1%	?	-8.3	-3.0	?
CCN(CC)S(=O)(=O)c1ccc2oc(SCC(=O)NC3CC3)nc2c1	22.2%	.	11.1%	-10.9	2.1	5.3%
O=C(Nc1nc2ccccc2[nH]1)Nc1ccccc1F	-22.0%	-1.3%	130.3%	99.2*	34.6*	-3.3%
Cc1ccc(NS(=O)(=O)c2c(C)[nH]c(C)c2C(=O)N2CCCCC2)c(Cl)c1	1.1%	.	1.3%	-3.9	-6.5	-4.2%
CCC(NC(=O)c1cccc(Cn2cc([N+](=O)[O-])cn2)c1)c1ccc(C(C)C)cc1 (centres undefined)	.	3.9%	-14.4%	6.8	11.5*	3.4%
O=C(/C=C/c1ccc([N+](=O)[O-])cc1)NCc1ccccn1	-16.6%	-1.1%	12.8%	-4.0	-1.3	11.2%
CCOc1ccc(S(=O)(=O)N(CC(=O)Nc2cccnc2)c2ccc(F)cc2)cc1	5.86µM*	9.3%	19.2%	-11.9	-3.6	-1.5%
Cc1cccc(S(=O)(=O)Nc2ccc(-c3cn4ccccc4n3)cc2)c1	?	9.3%	47.6%	17.6	13.3*	-16.1%
Cc1nn(CCO)c2ncc(C(=O)c3cc(F)ccc3O)cc12	-0.4%	6.1%	19.9%	-8.7	9.0	3.6%
COc1ccc(CNCC(O)(c2ccc(F)cc2)c2ccc(F)cc2)cc1OC	2.94µM*	2.4%	4.15µM*	10.6	10.9	-2.1%
CC(C)C[C@H](NC(=O)c1[nH]cnc1C(=O)N[C@@H](Cc1ccccc1)C(=O)OC(C)(C)C)C(=O)OC(C)(C)C	?	-25.2%	9.28µM*	-7.7	-2.1	9.2%
O=C(Nc1ccccc1)N(CCCN1CCOCC1)Cc1ccccc1F	-29.7%	0.5%	-12.5%	-7.2	6.7	-1.3%
COc1cccc(NC(=O)CN(C)C(C)C(=O)NC(C)c2ccc(Cl)cc2Cl)c1 (centres undefined)	?	.	-19.5%	.	.	.
CCOc1ccc(CCNC(=O)COC(=O)c2nn(C)c(=O)c3ccccc23)cc1OCC	41.0%	.	2.94µM*	.	.	.
CCc1c(C)nc2c(-c3ccccc3OC)c(C)[nH]n2c1=O	-19.6%	?	-23.5%	-11.6	-0.8	24.3%
O=C(Nc1cnccn1)c1csc2ccccc12	0.8%[5.75 µM]	-9.3%	79.3%	111.2*	27.1*	-59.3%
CCC(Sc1nc(C)cc(C)n1)C(=O)NC1=NN=C(c2ccc(C)cc2)CS1 (centres undefined)	10.4µM*	-3.1%	?	-24.2	-4.8	10.9%
Cc1cccc(-c2noc(CCCC(=O)NC3CCCC3)n2)c1	2.0%	6.2%	-3.7%	3.8	0.4	-5.8%
O=C(O)c1cc(Cl)ccc1-c1ccc(/C=C/c2cc(C(F)(F)F)[nH]c(=O)n2)o1	9.28µM*	10.1%	9.1%	-6.8	-2.5	10.0%
CCCc1cc(C(=O)N/N=C/c2ccc(CC)s2)c2ccccc2n1	?	-7.3%	?	-3.7	-3.7	-1.5%
CCOC(=O)c1ccc(NC(=O)NC2CC3CCC(C2)N3Cc2nnnn2C(C)(C)C)cc1 (centres undefined)	-12.9%	-3.3%	2.08µM*	21.9	2.1	2.5%
SMILES	Pf growth 96h	Giardia FBPA inh	Pf growth 48h	Shiga toxin inh	CHX counter	NS1 function inh
CCC(=O)NC(c1cccs1)c1cc(Cl)c2cccnc2c1O (centres undefined)	11.7%	1.1%	-19.3%	1.9	-2.5	5.1%
Cc1cc(NC(=O)C2CC(=O)N(c3ccc(F)cc3)C2)no1 (centres undefined)	-32.4%	4.7%	4.8%	-11.1	-2.9	2.2%
CC(C)(C)n1nnnc1C(c1cccnc1)N1CCN(C(=O)c2ccco2)CC1 (centres undefined)	?	-5.3%	-18.4%	-1.1	-2.5	-4.6%
CC(NC(=O)CSc1nc2ccc(N)cc2s1)c1ccccc1 (centres undefined)	0.3%	-0.1%	14.4%	44.8	7.8	-6.7%
CCCS(=O)(=O)c1nc(S(=O)(=O)c2ccc(C)cc2)c(N2CCc3ccccc3C2)s1	?	-6.4%	2.33µM*	7.1	4.7	10.0%
Oc1c(/C=N/c2ccccn2)sc2ccccc12	?	-9.5%	0.0%	61.4*	40.1*	-71.0%
CN=Cc1sc2ccccc2c1O	?	-0.3%	6.0%	32.7	18.7*	-31.1%
Cc1ccc(CSCC(=O)Nc2ccccc2)cc1	?	1.0%	-7.3%	26.4*	31.7*	-5.7%
O=C(Nc1ccc(Cn2cccn2)cc1)c1ccc(COc2ccc(Br)cc2)cc1	.	2.1%	6.4%	25.3	-1.9	5.1%
CCCC[C@H](O)c1ccccc1	?	.	1.4%	.	.	.
Cc1ccc(S(=O)(=O)Cn2nnnc2C(C)N2CCN(C(=O)c3ccco3)CC2)cc1 (centres undefined)	5.22µM*	-2.8%	10.4µM*	24.7	-3.4	-4.2%
CC(C)CCNC(=O)C1CCN(c2nnc(-n3cccc3)s2)CC1	-31.3%	7.0%	-9.4%	22.1	2.2	-4.5%
O=C(COC(=O)CNS(=O)(=O)c1ccccc1)Nc1ccc(Cl)cn1	?	4.7%	.	3.0	-3.1	-19.6%
Cc1ccc(NC(=O)CSc2nnc(CNC(=O)c3cccs3)o2)c(C)c1	7.9%	5.5%	9.6%	-2.0	-1.5	.
